For the first assay, the target named is SLC25A3. Briefly: pooled miR-30 sensor sort-seq; sequence = guide strand. The following applies: shRNA.
On to TTTTCTTTATTCAACACAGATA, for which the sensor-assay potency score (higher = more potent) is -1.15.
As to TTAAGTGTAACTGAGAATCCGT, the sensor-assay potency score (higher = more potent) worked out at 0.392.
Sequence TACAAATGTTACAACCAGCTGC had a sensor-assay potency score (higher = more potent) of 0.505.
On the same count and under the same terms, next, TTGTACAGTGCTTCAACAGTAC: 0.043.

The target of a further assay is SLC25A41. The assay is described as above. The following applies: shRNA.
Consider TTGCACTGCTCGAATACGGAGA, for which the sensor-assay potency score (higher = more potent) was -0.376.
Still for that read-out and setting: next, TCTCGCTGCAAGATCTGCCTGG: -0.421; TCCTGTGTCCAGTACCTGCTGT: -0.625.
Still for that read-out and setting: the value for TACACCACATAGCTGATGCCAC was -0.548; that for TAGACCTGCATGTACACCTTGG was -0.353; that for ATACTCAGGAGCAATCTTGAGC was -0.858.
Same read-out and setting: next, TAGAGCAAGTGTTCTGAGGTTC: 0.286; TTCAAGGTTGTTGTCATGCATG: -1.11.
In turn, TGCATGTACACCTTGGCTCTGT came in with a sensor-assay potency score (higher = more potent) of -0.291.
Sequence TATTCCACAGAAGTAATTCTTG came in with a sensor-assay potency score (higher = more potent) of -0.218.
The same measure, in the same setting: next, TAGACAGCCAGGTCGGTGCAGG: -0.911; TTGGTGAAGTTCGTCTTGGAGG: -1.22.

In the next assay the target is SLC25A5. The description is as above. The following applies: shRNA.
For the sequence TTTGTATTGCTTATCTGCAGTG, the sensor-assay potency score (higher = more potent) is -0.375.
In the case of TTATCTTTGAAGGCGAAGTTAA, the sensor-assay potency score (higher = more potent) is -1.05.
Still for that read-out and setting: next, TATCTGATGACATTGGCCAGGT: 0.271; TCTGCAGTGATCTGCTTGCTGG: -0.995; TGCCTTTGTATTGCTTATCTGC: -0.404.
With TTGTATTGCTTATCTGCAGTGA, the sensor-assay potency score (higher = more potent) is -0.0407.
Still for that read-out and setting: the value for TCACGAGCAATCTTCCGCCAGC was -0.904; that for TATAATGCCTTTGTATTGCTTA was 0.347.
Same read-out and setting: next, ATGGATAGGAAGTCAACCCGGC: -0.119.
In turn, TTATCTGCAGTGATCTGCTTGC registered a sensor-assay potency score (higher = more potent) of 0.187.
The same measure, in the same setting: the value for TTCATCATACAAGACAAGCACA was -1.02; that for TTGCTTATCTGCAGTGATCTGC was -0.049.
On the same count and under the same terms, the value for AGATTTGTAGATCTTAACCAGG was -1.69.
On the same count and under the same terms, next, TTTGTAGATCTTAACCAGGCAG: -0.343.
The sequence TTGTATTTATCTTTGAAGGCGA displayed a sensor-assay potency score (higher = more potent) of -0.168.
The same measure, in the same setting: the value for TCGGTAGATGATAATACCCTGC was -0.461.
TTGTAGATCTTAACCAGGCAGT registered a sensor-assay potency score (higher = more potent) of -0.456.
Same read-out and setting: the value for TTGCAGTGTCATAGATACCGAA was -0.793; that for TTGCTTCCCATTTTCAACCAGT was -0.278; that for TCTCTTGTCCACACCACCCAGG was -0.852.
Consider TTCATCACGAGCAATCTTCCGC, for which the sensor-assay potency score (higher = more potent) is -0.132.
Still for that read-out and setting: the value for TACAAGACAAGCACAAAAGCAC was 0.0644.
TGCAGTGTCATAGATACCGAAG came in with a sensor-assay potency score (higher = more potent) of -1.43.
On the same count and under the same terms, next, TTCTCTTGTCCACACCACCCAG: -1.25.

(Values after the OligoGym collection.)
Note: reference of the scale not given here.
